In PubChem BioAssay (EPA / NIEHS):
Records with an inconclusive call do not appear. Activity calls are given as the source filed them. The calls were made as follows, unless noted: active = hit-call score of the fitted dose curve at least 0.9, where 1 is the maximum; inconclusive = response in the unintended direction; inactive = score below 0.9.

Columns and labels:
[1] = read-out: xenobiotic metabolism (CYP1A2), CYP1A2 (gene 1544); assay: CLD_CYP1A2_6hr: CellzDirect (CLD) Gene Expression Assay for xenobiotic metabolism (CYP1A2) at 6 hours (AID 2283663);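 as to AC50: potency is for induction meaning a rise in mRNA above DMSO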
Outline: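 mRNA levels quantified by quantitative nuclease protection assay with chemiluminescence, 6 h after dosing human primary hepatocyte cultures (two donors) across several concentrations, vehicle 0.2% DMSO. Induction fitted upward versus DMSO; phase-contrast cytotoxicity annotated.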

[2] = Tanguay_ZF_120hpf_TR_legacy: (Legacy) Oregon State University Tanguay Lab 120 Hour Post-fertilization zebrafish Assay for Touch Response (AID 2283667)
Outline: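 Binary touch-response call at 120 hpf, analysed as gain of signal versus DMSO baseline. Wild-type 5D larvae, static exposure at 28C, 0.64% DMSO final; 5uM trimethyltin chloride as positive control.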

[3] = CLD_ACTIN_24hr: CellzDirect (CLD) Gene Expression Assay for Baseline Control (Actin) at 24 hours (AID 2283670)
Outline: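 This 24 h qNPA (S1 nuclease protection, chemiluminescence) actin transcript readout in cultured human liver primary cells serves as baseline control. Signal is fitted upward relative to 0.2% DMSO; chemicals tested at multiple concentrations across two donor preparations.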

[4] = read-out: xenobiotic metabolism (CYP1A1), CYP1A1 (gene 1543); assay: CLD_CYP1A1_24hr: CellzDirect (CLD) Gene Expression Assay for xenobiotic metabolism (CYP1A1) at 24 hours (AID 2283673);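 also: CYP1A1 mRNA level by quantitative nuclease protection with chemiluminescence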
Outline: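 Transcript levels were read at 24 h by qNPA chemiluminescence in human liver primary cells. Cells got daily fresh dosing at multiple concentrations (vehicle 0.2% DMSO). Induction fitted upward against DMSO; phase-contrast cytotoxicity annotated.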

[5] = test system: Thyroperoxidase (TPO), gene 54314; assay: CCTE_Simmons_AUR_rTPO: CCTE's Amplex UltraRed Assay for Thyroperoxidase (TPO) Inhibition, Simmons Lab (AID 2283662);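 as to AC50: potency for loss of signal meaning inhibition of peroxidase activity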
Outline: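 Rat thyroid microsomal TPO + 25 uM AUR in 200 mM K phosphate; cpd 5 nM–87.5 uM [final], 8 conc, 0.5% DMSO; 300 uM H2O2 starts rxn; 37C dark 30 min; endpoint FI 544/590 nm; n=3.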

[6] = CCTE_Simmons_CellTiterGLO_HEK293T: Viability Assessment in CCTE's Assays for Thyroperoxidase (TPO) Inhibition, Simmons Lab (AID 2283665);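 as to AC50: cells exposed to compound for 24 h before readout; actives reduce ATP signal below DMSO vehicle meaning cytotoxicity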
Outline: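 Luciferase-coupled ATP content after 24 h exposure gives viability; 8-point series from 5 nM to 87.5 uM final in 0.5% DMSO. Human HEK293T cells, 1% FBS medium, three biological replicates, dichlone positive control.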

[7] = read-out: alkyl and aryl transferase (GSTA2), GSTA2 (gene 2939); assay: CLD_GSTA2_6hr: CellzDirect (CLD) Gene Expression Assay for alkyl and aryl transferase (GSTA2) at 6 hours (AID 2283666)
Outline: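 GSTA2 transcript induction at 6 h, quantified by nuclease protection (qNPA) with chemiluminescent detection, in human liver primary hepatocytes exposed to several compound concentrations with 0.2% DMSO as baseline; phase-contrast morphology annotated apparent cytotoxicity.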

[8] = read-out: glucuronosyltransferase (UGT1A1), UGT1A1 (gene 54658); assay: CLD_UGT1A1_6hr: CellzDirect (CLD) Gene Expression Assay for glucuronosyltransferase (UGT1A1) at 6 hours (AID 2283672)
Outline: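 UGT1A1 mRNA induction, read by quantitative nuclease protection assay, 6 h after dosing primary human hepatocytes (two donors, 0.2% DMSO vehicle). Gain of signal fitted relative to vehicle.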

[9] = read-out: sulfotransferase (SULT2A), SULT2A1 (gene 6822); assay: CLD_SULT2A_6hr: CellzDirect (CLD) Gene Expression Assay for sulfotransferase (SULT2A) at 6 hours (AID 2283669);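 also: hits raise transcript level above the DMSO vehicle baseline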
Outline: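 Measured 6 h after dosing, SULT2A1 mRNA in human hepatocyte lysates was quantified by S1 nuclease protection with chemiluminescent detection. Increases fitted against 0.2% DMSO vehicle baseline; phase-contrast cytotoxicity recorded yes/no.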

[10] = read-out: Cytochrome P450 (CYP24A1_1), CYP24A1 (gene 1591); assay: LTEA_HepaRG_CYP24A1_1: Life Technologies and Expression Analysis (LTEA) Assay for Cytochrome P450 (CYP24A1_1) using HepaRG (AID 2283671; active = hit-call score of the fitted dose curve at least 0.9, where 1 is the maximum; inactive = score below 0.9); conditions: mRNA level, 48 h; actives raise or lower the signal
Outline: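 Readout is CYP24A1 transcript level by qRT-PCR, normalized to three housekeeping genes, with gain or loss of signal fitted against 0.5% DMSO. Human HepaRG cells received compound for 48 h at up to 100 uM.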

CCOP(=S)(OCC)SCCSCC
AC50 [1]: 3.97 µM (active)
outcome [2]: inactive
outcome [3]: inactive
AC50 [4]: 2.7 µM (active)

O=c1ccc(=O)[nH][nH]1
outcome [5]: inactive
outcome [6]: inactive
outcome [7]: inactive
outcome [2]: inactive
outcome [3]: inactive

COP(=O)(OC)OC(Br)C(Cl)(Cl)Br (stereo not given)
outcome [1]: inactive
outcome [7]: inactive
outcome [2]: inactive
outcome [3]: inactive
outcome [4]: inactive

C[Si](Cn1cncn1)(c1ccc(F)cc1)c1ccc(F)cc1
outcome [1]: inactive
outcome [3]: inactive
AC50 [4]: 2.21 µM (active)

CCCSP(=O)(OCC)Oc1ccc(Br)cc1Cl (stereo not given)
AC50 [5]: 15.6 µM (active)
outcome [1]: inactive
AC50 [6]: 41.5 µM (active)
outcome [2]: inactive
outcome [8]: inactive
AC50 [4]: 20 µM (active)

CCc1cccc(C)c1N(C(=O)CCl)C(C)COC (stereo not given)
outcome [1]: inactive
outcome [7]: inactive
outcome [2]: inactive
outcome [3]: inactive
AC50 [4]: 4.65 µM (active)

CON=C(C(=O)OC)c1ccccc1CON=C(C)c1cccc(C(F)(F)F)c1
outcome [2]: inactive
outcome [3]: inactive
outcome [4]: inactive

CSc1nnc(C(C)(C)C)c(=O)n1N
outcome [9]: inactive
outcome [3]: inactive
outcome [8]: inactive
outcome [4]: inactive

CCOC(=O)COc1cc(-c2nn(C)c(OC(F)F)c2Cl)c(F)cc1Cl
outcome [7]: inactive
outcome [2]: inactive
outcome [8]: inactive
outcome [4]: inactive

CNC(=O)ON=C(SC)C(=O)N(C)C
outcome [7]: inactive
outcome [2]: inactive
outcome [3]: inactive

CCCCOC(=O)c1ccccc1C(=O)O
outcome [7]: inactive
outcome [2]: inactive
outcome [8]: inactive

CCc1cccc(CC)c1N(COC)C(=O)CCl
outcome [7]: inactive
outcome [2]: inactive
outcome [10]: inactive
AC50 [4]: 3.06 µM (active)

CCc1cnc(C2=NC(C)(C(C)C)C(=O)N2)c(C(=O)O)c1 (stereo not given)
outcome [7]: inactive
outcome [2]: inactive
outcome [3]: inactive

Cc1cc(C2CC2)nc(Nc2ccccc2)n1
AC50 [4]: 29.9 µM (active)

CN(C)C(=O)Nc1cccc(C(F)(F)F)c1
outcome [2]: inactive
outcome [8]: inactive
AC50 [4]: 2.41 µM (active)

CCNc1nc(Cl)nc(NC(C)(C)C#N)n1
outcome [2]: inactive
outcome [8]: inactive
outcome [4]: inactive

C#CC(C)(C)NC(=O)c1cc(Cl)cc(Cl)c1
outcome [2]: inactive
outcome [8]: inactive
outcome [4]: inactive

Cc1nn(-c2cc(NS(C)(=O)=O)c(Cl)cc2Cl)c(=O)n1C(F)F
outcome [7]: inactive
outcome [2]: inactive
outcome [3]: inactive
outcome [8]: inactive
outcome [4]: inactive

CC1=NNC(=O)N(/N=C/c2cccnc2)C1
outcome [7]: inactive
outcome [2]: inactive
outcome [8]: inactive
AC50 [4]: 4.96 µM (active)

O=C(O)c1cc(Oc2ccc(C(F)(F)F)cc2Cl)ccc1[N+](=O)[O-]
outcome [2]: inactive

COc1cccc(C(=O)NN(C(=O)c2cc(C)cc(C)c2)C(C)(C)C)c1C
outcome [7]: inactive
outcome [2]: inactive
outcome [3]: inactive
AC50 [4]: 36.4 µM (active)

CC(=NC#N)N(C)Cc1ccc(Cl)nc1
outcome [2]: inactive
outcome [9]: inactive
outcome [8]: inactive

COc1cc(OC)nc(Sc2cccc(Cl)c2C(=O)O)n1
outcome [7]: inactive
outcome [2]: inactive
outcome [8]: inactive

Cc1ccn2nc(S(=O)(=O)Nc3c(F)cccc3F)nc2n1
outcome [2]: inactive
outcome [3]: inactive
outcome [4]: inactive

FC(F)C(F)(F)OCC(Cn1cncn1)c1ccc(Cl)cc1Cl (stereo not given)
AC50 [2]: 34.8 µM (active)
outcome [3]: inactive
outcome [8]: inactive
AC50 [4]: 5.2 µM (active)

CNC(=O)ON=C(C)SC
outcome [7]: inactive
outcome [9]: inactive
outcome [3]: inactive
outcome [4]: inactive

COc1ccc(C(=CC(=O)N2CCOCC2)c2ccc(Cl)cc2)cc1OC
outcome [7]: inactive
AC50 [2]: 42.4 µM (active)
outcome [4]: inactive

CC(C1CC1)C(O)(Cn1cncn1)c1ccc(Cl)cc1 (stereo not given)
outcome [2]: inactive
AC50 [4]: 11.9 µM (active)

CNc1cnn(-c2cccc(C(F)(F)F)c2)c(=O)c1Cl
outcome [7]: inactive
outcome [2]: inactive
AC50 [4]: 5.85 µM (active)

CCOP(=O)(OCC)Oc1cc(C)nc(C(C)C)n1
outcome [2]: inactive
outcome [8]: inactive
outcome [4]: inactive

O=[N+]([O-])c1cc(C(F)(F)F)c(Cl)c([N+](=O)[O-])c1Nc1ncc(C(F)(F)F)cc1Cl
outcome [2]: inactive
AC50 [4]: 0.485 µM (active)

CCC(CC)Nc1c([N+](=O)[O-])cc(C)c(C)c1[N+](=O)[O-]
outcome [2]: inactive
AC50 [4]: 20 µM (active)

CNC(=O)Oc1cccc2c1OC(C)(C)O2
outcome [7]: inactive
outcome [2]: inactive
outcome [3]: inactive
outcome [10]: inactive

Nc1nc(N)nc(NC2CC2)n1
outcome [2]: inactive
outcome [3]: inactive
outcome [4]: inactive

CCCCOC(=O)[C@@H](C)Oc1ccc(Oc2ccc(C#N)cc2F)cc1
outcome [2]: inactive
outcome [3]: inactive
outcome [8]: inactive
outcome [4]: inactive

COP(=O)(OC)C(O)C(Cl)(Cl)Cl (stereo not given)
outcome [7]: inactive
outcome [2]: inactive
outcome [3]: inactive

CCCCSP(=O)(SCCCC)SCCCC
outcome [2]: inactive
outcome [8]: inactive
AC50 [4]: 4.53 µM (active)

CC(Oc1cccc(Cl)c1)C(=O)O (stereo not given)
outcome [7]: inactive
outcome [2]: inactive
outcome [3]: inactive
outcome [8]: inactive
outcome [4]: inactive

CCCOc1nn(C(=O)NS(=O)(=O)c2ccccc2C(=O)OC)c(=O)n1C
outcome [7]: inactive
outcome [2]: inactive
outcome [8]: inactive
outcome [4]: inactive

CN(C)NC(=O)CCC(=O)O
outcome [2]: inactive
outcome [9]: inactive
outcome [3]: inactive

CC[C@H](C)[C@H]1O[C@]2(C=C[C@@H]1C)C[C@@H]1C[C@@H](C/C=C(\C)[C@@H](O[C@H]3C[C@H](OC)[C@@H](O[C@H]4C[C@H](OC)[C@@H](NC)[C@H](C)O4)[C@H](C)O3)[C@@H](C)/C=C/C=C3\CO[C@@H]4[C@H](O)C(C)=C[C@@H](C(=O)O1)[C@]34O)O2
outcome [7]: inactive
AC50 [2]: 0.0479 µM (active)
outcome [3]: inactive
outcome [10]: inactive
outcome [4]: inactive

CC(C)[C@H](C(=O)O[C@H](C#N)c1cccc(Oc2ccccc2)c1)c1ccc(Cl)cc1
outcome [7]: inactive
AC50 [2]: 5.43 µM (active)
outcome [4]: inactive
